Data published in PubChem BioAssay (NCATS).
Inconclusive results are not listed. A number with no mark means an inactive call. Calls of active or inactive are those of the source. Calls come from the whole dose curve; as a rule, active = well fitted curve in the direction sought with a large enough effect; inconclusive = small, poorly fitted or top-dose-only effect, or another doubt; inactive = no such curve, though single readings can be large or run the other way. Starred links: 1 amine or outer side, 2 acyl side, 3 side chain; linkers in the order of their positions; H or OH if unused. Positions of bridges follow the written chain, without caps; N, C: chain ends. Non-standard residues stand in square brackets, D forms with d. Residues, ends and D or L forms follow the SMILES beside them. ξ: configuration not given here. *: point of attachment. X3 = C[C@@H](Oc1ccc([C@H](N[*:1])C(=O)[*:2])cc1)[C@]1(/C=C\C(=O)[*:3])CO1; d(aIle) = CC[C@H](C)[C@@H](N)C(=O)O; X2 = CC(C)[C@@H](O)C(C)C(=O)*; ξNMeF = CNC(Cc1ccccc1)C(=O)O; ξT = CC(O)C(N)C(=O)O; ξS = NC(CO)C(=O)O

assay: qHTS for inhibitors of Wild type Zika virus screened against the NCATS CANVASS Library (AID 1347396); settings: Vero cells, Zika virus CPE, CellTiter-Glo, 72 h; series mostly up to 45.9 µM; activity change, negative = antiviral: at the top concentration;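 for activity change, negative = antiviral: ATP luminescence of surviving cells so rescue from viral cell killing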
From the text: Natural products and their derivatives continue to be wellsprings of nascent therapeutic potential. However, many laboratories have limited resources for biological evaluation, leaving their previously isolated or synthesized compounds largely or completely untested. To address this issue, the Canvass library of natural products was assembled (https://tripod.nih.gov/canvass), in collaboration with academic and industry researchers, for quantitative high-throughput screening (qHTS) across a diverse set of cell-based and biochemical assays. The pure (>85% purity by liquid chromatography/mass spectrometry [LC/MS]) Canvass library of 346 natural products were submitted by 45 academic laboratories and companies around the world. We collected pure natural products to circumvent deconvolution and structure elucidation due to time and resource limitations. The library was formatted into 1536-well plates and evaluated in 50 qHTS (in an 11-pnt concentration series) bioassays with broad scope of disease-relevant mechanisms. The resulting data set from 50 different assays was then systematically analyzed to identify overall trends and specific natural products with interesting biological activities. Reported herein are the results of each individual qHTS and their corresponding assay protocol. Vero cells were infected with wild type Zika virus and at 72 hours post-infection viral cytotoxicity was assayed using CellTiter Glo. National Center for Advancing Translational Sciences (NCATS), Rockville, MD National Institute of Health (NIH), Bethesda, Maryland
Zika virus infection assay protocol: 1. In a white-solid bottom 1536-well tissue culture plate (Corning 7494), 3 uL of Vero 766 cells derived (African Green Monkey) were dispensed using a Multidrop Combi (Thermo Fisher Scientific) at a final concentration of 1000 cells / well. 2. The assay plates were incubated overnight at 37C, 5% CO2, 95% humidity to acclimate and attach. 3. […] of compounds (in DMSO; columns 5-48) were pin transferred into the assay plates using the Kalypsis pin tool (Wako USA) equipped with a 1536-well pin heads. This yields a final concentration range of 0.001 - 77 uM. 4. In a biosafety cabinet, the desired MOI Zika virus was calculated and 2 uL of 2.5x Zika virus was dispensed into columns 1, 2 and 5 - 48 using the Multidrop Combi dispenser. Two microliters of media + vehicle was dispensed into columns 3 and 4 as positive controls (no infection, 100% inhibition). The assay plates were sealed with breathable film. 5. The assay plates were incubated for 72 hours at 37C, 5% CO2, 95% humidity. 6. In a biosafety cabinet, the seals were removed by Xpeel Automated Plate Seal Remover (Brooks Life Sciences) and 2.5 uL of CellTiter Glo reagent (Promega) was dispensed into the wells (columns 1 - 48, rows 1 - 32). 7. Luminescence signal was obtained via the ViewLux plate reader (Perkin Elmer) using the clear emission filter and 1x binning, 2 seconds exposure settings.
% is set by controls: 0 for no effect and ±100 for the full control effect; potency is the fitted concentration of half-maximal effect.

Going from `CO[C@@H](/C=C/CC/C=C/C(=O)O)[C@@H](O)[C@H](C)/C=C(\C)[C@H](O)[C@H](C)C(=O)CCCC1CC(=O)NC(=O)C1` to `C/C(=C\[C@H](C)C(=O)C[C@H](O)CC1CC(=O)NC(=O)C1)[C@@H]1OC(=O)/C=C/CC/C=C/C=C/[C@@H]1C`, the “activity change, negative = antiviral” value falls from -3.51% to -29.7%.

Compared with `C[N+](C)(C)CCc1c[nH]c2ccccc12`, `c1ccc2nc3c(cc2c1)[nH]c1ccccc13` is lower in “activity change, negative = antiviral” value: 1.52% for the first, -2.37% for the second.

First: C/C=C1/CN2CC[C@]34C(=C(C(=O)OC)[C@H]1C[C@H]23)Nc1ccccc14
Second: CC[C@]12C=CCN3CC[C@]4(C(=C(C(=O)OC)C1)Nc1ccccc14)[C@@H]32
The “activity change, negative = antiviral” value of the first is higher: 14.1% for the first, -13.6% for the second.

Going from `CO[C@@]12c3c(C)cc(O)c4c(=O)occ(c34)C(=O)[C@@H]1[C@]13COC(=O)c4c(O)cc(C)c(c41)C(=O)[C@H]2[C@@H]3OC(C)=O` to `COC1C(O)C(C)OC(OC2C(Oc3cccc4c(O)c5c(=O)oc6ccc(C)c7c(=O)oc(c34)c5c67)OC(C)C(O)C2O)C1O` (stereo unspecified), the “activity change, negative = antiviral” value falls from 7.75% to -11.4%.

First: C=CC(C)(C)[C@@]12C[C@H]3C(=O)N/C(=C\c4cnc[nH]4)C(=O)N3[C@@H]1Nc1ccccc12
Second: C=CC(C)(C)[C@@]12C[C@H]3C(=O)N/C(=C/c4cnc[nH]4)C(=O)N3[C@@H]1Nc1ccccc12
The “activity change, negative = antiviral” value of the first is higher: 10.3% for the first, 0.647% for the second.

First: C[C@]12CCC3[C@@H](CC[C@@H]4C[C@@H](O)CC[C@]34CO)[C@@]1(O)CC[C@@H]2C1=CC(=O)OC1 (stereo partly specified)
Second: C[C@]12CC(O)C3[C@@H](CC[C@@H]4C[C@@H](O)CC[C@]34CO)[C@@]1(O)CC[C@@H]2C1=CC(=O)OC1 (stereo partly specified)
The “activity change, negative = antiviral” value of the first is lower: -13.3% for the first, -13% for the second.

Going from `C/C=C1/CN2CC[C@@]34c5ccccc5N(C)[C@@H]3[C@@H]2C[C@@H]1[C@H]4C(=O)OC` to `C=C[C@]12C=CCN3CC[C@@]4(c5ccccc5NC(=O)[C@@H]4C1)[C@@H]32`, the “activity change, negative = antiviral” value rises from 3.92% to 11.2%.

Compared with `CCCC[C@@H](C)/C=C1/CN2CCC[C@H]2[C@@](C)(O)[C@@H]1O`, `CCCCC1CC[C@H]2CCCC(CCC)N12` (stereo partly specified) is lower in “activity change, negative = antiviral” value: -0.215% for the first, -17.2% for the second.

First: CC[C@H]1CN2CCc3c([nH]c4cccc(OC)c34)[C@@H]2C[C@@H]1/C(=C\OC)C(=O)OC
Second: CC[C@@H]1CN2CCc3c([nH]c4cccc(OC)c34)[C@@H]2C[C@@H]1/C(=C\OC)C(=O)OC
The “activity change, negative = antiviral” value of the first is lower: -19.6% for the first, 11% for the second.

Going from `CCCC[C@@H]1CC[C@H]2CCCC(CCCO)N12` (stereo partly specified) to `C[C@]12CC(O)C3[C@@H](CCC4C[C@@H](O)CC[C@@]43CO)[C@@]1(O)CC[C@@H]2C1=CC(=O)OC1` (stereo partly specified), the “activity change, negative = antiviral” value falls from 0.785% to -4.09%.

Compared with `CO[C@H]1C[C@H](O[C@H]2[C@@H](O)C[C@H](O[C@H]3CC[C@]4(C=O)[C@H]5CC[C@]6(C)C(C7=CC(=O)OC7)CC[C@]6(O)[C@@H]5CC[C@]4(O)C3)O[C@@H]2C)O[C@H](C)[C@H]1O[C@H]1C[C@@H](OC)[C@@H](O[C@@H]2O[C@H](CO)[C@@H](O)[C@H](O)[C@H]2O)[C@@H](C)O1` (stereo partly specified), `CO[C@H]1[C@H](O[C@H]2CC[C@]3(C=O)[C@H]4CC[C@]5(C)[C@@H](C6=CC(=O)OC6)CC[C@]5(O)[C@@H]4CC[C@]3(O)C2)O[C@H](C)[C@H](O)[C@@H]1OC` is lower in “activity change, negative = antiviral” value: 6.14% for the first, -4.42% for the second.

Going from `CCC(=O)N[C@@H](C[C@H](C)C(Cl)(Cl)Cl)C(=O)N1C(=O)C=C(OC)[C@@H]1C[C@H](C)C(Cl)Cl` to `CC[C@@H]1CN2CCC3(Nc4cccc(OC)c4C3=O)[C@@H]2C[C@@H]1/C(=C\OC)C(=O)OC` (stereo partly specified), the “activity change, negative = antiviral” value falls from 7.6% to -6.67%.

Compared with `C1=C2CCCN[C@H]2C2CC1[C@H]1CCCCN1C2` (stereo partly specified), `O[C@H]1C=C[C@@]23CCN(Cc4cc5c(cc42)OCO5)[C@@H]3C1` is lower in “activity change, negative = antiviral” value: 13.1% for the first, -4.71% for the second.

Going from `C=C[C@H]1CN2CCc3c([nH]c4cccc(OC)c34)[C@@H]2C[C@@H]1/C(=C\OC)C(=O)OC` to `C/C=C(\C)C(=O)O[C@@H]1[C@@H](O)[C@@H]2O[C@H]3[C@H](O[C@@H](CCCCC)CCCCCCC(=O)CCC(=O)OC[C@@H](O2)[C@H]1OC(=O)/C=C/c1ccccc1)O[C@H](C)[C@H](OC(C)=O)[C@@H]3O`, the “activity change, negative = antiviral” value rises from -7.33% to 80.7%.

In the case of `CC[C@H](C)[C@H]1NC(=O)[C@@H](NC(=O)C(C)[C@H](O)C(C)C)[C@@H](C)OC(=O)C2COC(=O)CNC(=O)/C=C\[C@]3(CO3)[C@@H](C)Oc3ccc(cc3)[C@H](NC1=O)C(=O)N(C)C(Cc1ccccc1)C(=O)NC(C(C)O)C(=O)N2` (stereo partly specified) (X2-T[d(aIle)][X3][ξNMeF][ξT][ξS]; ester 1-C; linker 3-6 via G), the “activity change, negative = antiviral” value is reported as -6.57% [at 27.4 µM].

For `COC1=C(C2=C(OC)C(=O)c3cc4c(c(O)c3C2=O)C(=O)O[C@H](C)C4)C(=O)c2c(cc3c(c2O)C(=O)O[C@H](C)C3)C1=O`, the “activity change, negative = antiviral” value was -1.42% [at 15.3 µM].

In the case of `CC(C)CC1C(=O)O[C@H](C(C)C)C(=O)N(C)C(CC(C)C)C(=O)O[C@@H](C(C)C)C(=O)N(C)C(CC(C)C)C(=O)O[C@H](C(C)C)C(=O)N(C)C(CC(C)C)C(=O)O[C@@H](C(C)C)C(=O)N1C` (stereo partly specified), the Potency is reported as 14.7 µM (active).
